Results as given in PubChem BioAssay (NCATS).
“And” between values parts separate entries of the source, which are not always exact repeats. Equal entries are not always repeated. Records with an inconclusive call do not appear. Unmarked numbers belong to inactive results. The source made the active and inactive calls. Calls come from the whole dose curve; as a rule, active = well fitted cell-killing curve with a large enough effect; inconclusive = small, poorly fitted or top-dose-only effect; inactive = flat fitted curve, though single readings scatter.

test: qHTS of pediatric cancer cell lines to identify multiple opportunities for drug repurposing: Confirmatory screen for SK-N-SH cells (AID 1347129); conditions: SK-N-SH neuroblastoma cell viability; series mostly up to 46.1 µM; activity change, negative = cytotoxic: at the top concentration;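 note: cells exposed to compound for 48 h before viability read; nearly all actives have a fitted effect of over 60% in size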;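 for activity change, negative = cytotoxic: plate controls were DMSO for no effect and bortezomib control for full effect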
In short: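 Cells (500-1,000/well) in growth media were settled 5 h at 37 degrees C, then given compounds for 48 h. Viability was read as CellTiter-Glo luminescence. Primary runs used MIPE at 11 points (0.78 nM-46 µM) and NPC at 8 points (0.59 nM-46 µM); follow-ups used 11 points.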
Potency is the fitted concentration of half-maximal effect.

SMILES | Potency | activity change, negative = cytotoxic [%]
N[C@@H](Cc1ccc(N(CCCl)CCCl)cc1)C(=O)O | 18.7 µM (active) | –
C[C@H]1O[C@@H](O[C@H]2[C@@H](O)C[C@H](O[C@H]3[C@@H](O)C[C@H](O[C@H]4CC[C@@]5(C)[C@H](CC[C@@H]6[C@@H]5CC[C@]5(C)[C@@H](C7=CC(=O)OC7)CC[C@]65O)C4)O[C@@H]3C)O[C@@H]2C)C[C@H](O)[C@@H]1O | 0.148 µM (active) | –
COC[C@@H](NC(C)=O)C(=O)NCc1ccccc1 | – | -0.878
O=P1(NCCCl)OCCCN1CCCl (centres undefined) | – | 9.22
CC(C)CC(N(C)C)C1(c2ccc(Cl)cc2)CCC1 (centres undefined) | – | -0.68
C[C@@H]1O[C@@H](O[C@H]2C[C@@H](O)[C@]3(CO)[C@H]4[C@H](O)C[C@]5(C)[C@@H](C6=CC(=O)OC6)CC[C@]5(O)[C@@H]4CC[C@]3(O)C2)[C@H](O)[C@H](O)[C@H]1O | 132 nM (active) and 79.4 nM (active) | –
Cn1cc(C2=C(c3cn(C4CCN(Cc5ccccn5)CC4)c4ccccc34)C(=O)NC2=O)c2ccccc21 | – | -4.44
Cn1c(CCCC(=O)O)nc2cc(N(CCCl)CCCl)ccc21 | – | -21.8
Cc1sc2c(c1C)C(c1ccc(Cl)cc1)=N[C@@H](CC(=O)OC(C)(C)C)c1nnc(C)n1-2 | – | -2.73
